In the library only some 17% were active in any assay of this set; here they are far more common.
HT1080 IDH1KD tx = qHTS for induction of synthetic lethality in tumor cells producing 2HG: qHTS for the HT-1080-IDH1KD cell line; HT-1080 IDH1 knockdown viability, ATP luminescence, 48 h; Potency, µM (highest dose often 46.1 µM), most hits filed as cytotoxic; hit rate 2% among 360,000; AID 686971, 2013
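Assay cells: HT-1080 with IDH1 knockdown, 750 per well, RPMI/5% FBS. Exposure: 48 h at 37 °C following 2 h pre-incubation. Read: CellTiter-Glo luminescence; fitted concentration-response, curve class assigned.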
DT40 TDP1 CPT = qHTS for Inhibitors of human tyrosyl-DNA phosphodiesterase 1 (TDP1): qHTS in cells in presence of CPT; chicken DT40 Tdp1-/-;hTDP1 cells + 20 nM CPT, ATP luminescence, 48 h; Potency, µM (highest dose often 46.2 µM), most hits filed as inhibitors; hit rate 12% among 420,000; also: nearly all actives have a fitted effect of over 55% in size
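Chicken DT40 Tdp1-/- cells stably complemented with human TDP1 were seeded at 400 cells/well in medium containing 20 nM camptothecin, exposed to pin-transferred compounds, and grown at 37 °C for at least 48 hr. Viability was read as ATP luminescence.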
TDP1 cell noCPT = qHTS for Inhibitors of human tyrosyl-DNA phosphodiesterase 1 (TDP1): qHTS in cells in absence of CPT | DT40 Tdp1-/- hTDP1 cells, no CPT, ATP luminescence, 48 h | Potency, µM (top dose mostly 46.2 µM), most hits filed as inhibitors | hit rate 15% among 420,000 | AID 686978, 2013; also: nearly all actives have a fitted effect of over 55% in size
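Luminescent ATP content (CellTiter-Glo) served as the growth readout. Knockout chicken DT40 cells expressing human TDP1 were exposed to compounds without camptothecin for a minimum 48 hr at 37 °C.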
TGFb inhibitor = qHTS for Inhibitors of TGF-b; hit rate 1.2% among 410,000; HepG2 CAGA-GFP TGF-b/SMAD3 reporter, GFP fluorescence, 18 h; TGF-beta stimulated, 500 pg/mL final; Potency, µM (titrated, usually from 46.1 µM), most hits filed as inhibitors; AID 588855, 2011; also: nearly all actives have a fitted effect of over 65% in size
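TGF-beta reporter screen: HEPG2 CAGA-GFP, 1% FBS, 500 pg/mL TGF-beta final, 18 h; per-cell GFP summed per well; curves fitted and categorized by class.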
HT1080NT lethal = qHTS for induction of synthetic lethality in tumor cells producing 2HG: qHTS for the HT-1080-NT fibrosarcoma cell line; HT-1080-NT fibrosarcoma viability, CellTiter-Glo ATP luminescence, 48 h; hit rate 1.6% among 360,000; Potency, µM (titrated, usually from 46.1 µM), actives largely listed as cytotoxic;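 also: NT is the 2HG producing partner of a matched IDH1 knockdown line; nearly all actives have a fitted effect of over 55% in size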
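Read-out is CellTiter-Glo luminescence after 10 minutes at room temperature, following 48 hours' compound treatment of HT-1080-NT cells (750 cells/well, RPMI, 5% FBS, 37 degrees C).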
HepG2 viability = qHTS for Inhibitors of TGF-b: Cytotox Counterscreen; HepG2 CAGA-GFP viability, ATP luminescence, 18 h; Potency, µM (top dose mostly 46.1 µM), usual class: cytotoxic; hit rate 0.76% among 410,000; AID 588856, 2011
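CellTiter-Glo luminescence gave cytotoxicity after 18 hours at 37 degrees C. The cells were HepG2 CAGA-GFP in 1% FBS DMEM, stimulated with 500 pg/mL TGF-beta after compound addition. %Activity was normalised to no-cell wells (complete cell-killing) and DMSO (no toxicity), and curves were fitted and classified.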
Of the large screens only hits and unclear results are named; the others gave an inactive call. Calls follow the shape of the dose curve; as a rule, active = well fitted curve in the direction sought with a large enough effect; inconclusive = small, poorly fitted or top-dose-only effect, or another doubt; inactive = no such curve, though single readings can be large; an effect the other way counts as inactive or inconclusive.

CSc1ccc(CN(C)C(=O)c2ccc(S(=O)(=O)Nc3ccccc3)cc2)cc1	DT40 TDP1 CPT 18µM, TDP1 cell noCPT 21µM, TGFb inhibitor inconclusive
C=CCn1c(SCC(=O)c2ccc(OC)cc2)nnc1-c1cc2cccc(OC)c2o1	TDP1 cell noCPT inconclusive
C[C@H](CO)N1C[C@H](C)[C@@H](CN(C)S(=O)(=O)c2ccccc2)OCCCC[C@H](C)Oc2ccc(NC(=O)CCC(F)(F)F)cc2C1=O	DT40 TDP1 CPT inconclusive, TDP1 cell noCPT inconclusive
Cc1cc(S(=O)(=O)NCCc2csc(-c3cccc(F)c3)n2)ccc1F	DT40 TDP1 CPT inconclusive, TDP1 cell noCPT 1.3µM, TGFb inhibitor inconclusive, HepG2 viability 13µM (no result: HT1080 IDH1KD tx, HT1080NT lethal)
CCCn1c(SCC(=O)N(CC)c2c(N)n(Cc3ccccc3)c(=O)[nH]c2=O)nnc1-c1ccncc1	none
COC(=O)c1c(C)[nH]c(C(=O)COc2ccc3ccc(=O)oc3c2)c1C	DT40 TDP1 CPT inconclusive, TDP1 cell noCPT 9.2µM
COc1ccccc1N1CCN(C(=O)c2oc3cc(C)cc(C)c3c2C)CC1	DT40 TDP1 CPT inconclusive, TDP1 cell noCPT 26µM, TGFb inhibitor inconclusive
Cc1ccccc1CN1CCN(C(=O)c2ccc(S(=O)(=O)NCc3ccco3)cc2)CC1	DT40 TDP1 CPT inconclusive, TDP1 cell noCPT inconclusive
O=C1CC(C(=O)N2CCc3ccccc32)CN1c1ccccc1 (configuration not stated)	none
CC1(C)Oc2c(ccc(O)c2CN2CCOCC2)C2=C1CCCC2	DT40 TDP1 CPT inconclusive, TDP1 cell noCPT inconclusive
CCOc1cc(C2NN=C(c3ccccc3)S2)ccc1OCc1ccccc1Cl (configuration not stated)	DT40 TDP1 CPT inconclusive, TDP1 cell noCPT 16.4µM
Cc1cc(OCC(=O)Nc2sc3c(c2C#N)CCC(C)C3)ccc1Cl (configuration not stated)	TDP1 cell noCPT inconclusive, TGFb inhibitor inconclusive (no result: HT1080 IDH1KD tx, HT1080NT lethal)
O=Nc1c2cc(-c3ccccc3)[nH]nc-2c2ccccc12	HT1080 IDH1KD tx inconclusive, DT40 TDP1 CPT 21µM, TDP1 cell noCPT 21µM
CCN(CCN(C)C)C(=O)c1ccc2c(c1NCCO)C(=O)c1ccccc1C2=O	HT1080 IDH1KD tx inconclusive, DT40 TDP1 CPT inconclusive, TDP1 cell noCPT 23µM, HT1080NT lethal inconclusive
CCOc1ccc(N2C(=O)C3Sc4[nH]c(=O)sc4C(c4ccc(OC)c(OC)c4)C3C2=O)cc1 (configuration not stated)	none
CS(=O)(=O)Nc1ccc(-c2cnc3cccnn23)cc1	DT40 TDP1 CPT inconclusive, TDP1 cell noCPT inconclusive
CCNC(=O)C1(C)CCCN(C(=O)c2ccc3c(c2)C(C)(C)CCC3(C)C)C1 (configuration not stated)	HT1080 IDH1KD tx inconclusive, DT40 TDP1 CPT 5.8µM, TDP1 cell noCPT 6.5µM
CCCCCCN1C2=NCCCN2c2ccccc21	DT40 TDP1 CPT 18µM, TDP1 cell noCPT 16µM
COc1cc(/C=C(\C#N)C(=O)c2ccc(O)c(O)c2)cc(I)c1O	none
CS(=O)(=O)c1ccc(NC(=O)C2CC(=O)N(c3ccc4c(c3)OCCO4)C2)cc1 (configuration not stated)	none
Cc1cccc(N2CCN(C(=O)Cc3ccccc3[N+](=O)[O-])CC2)c1C	TDP1 cell noCPT 21µM
Cc1cc(NC(=O)COc2ccccc2)cc(-c2nc3ccccc3o2)c1O	none (no result: HT1080 IDH1KD tx, DT40 TDP1 CPT, TDP1 cell noCPT, HT1080NT lethal)
CN1CC(c2ccccn2)C2(SC(=S)N(Cc3ccccc3)C2=O)C12C(=O)Nc1ccccc12 (configuration not stated)	HT1080 IDH1KD tx inconclusive, DT40 TDP1 CPT inconclusive, TGFb inhibitor inconclusive, HT1080NT lethal inconclusive
Cc1ccccc1OCC(=O)O/N=C(\N)c1ccncc1	none
CCc1ccc(C2=NN(C(C)=O)C(c3ccco3)C2)cc1 (configuration not stated)	DT40 TDP1 CPT inconclusive, TDP1 cell noCPT 16.4µM
CCN(CC)CCCNC1=C(Cl)C(=O)c2ccccc2C1=O	HT1080 IDH1KD tx 20.6µM, DT40 TDP1 CPT 3.26µM, TDP1 cell noCPT 4.11µM, TGFb inhibitor 4.47µM, HT1080NT lethal inconclusive, HepG2 viability 3.16µM

Source: PubChem BioAssay (National Center for Advancing Translational Sciences (NCATS))
